# Experimental data taken from PubChem BioAssay (NCI).
# The panel holds about 83,000 compounds, 20% with a hit somewhere; the sample as a whole holds those more often.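 Testing used 96-well plates and a 48-hour single-concentration exposure. Example: -40 means 40% of the starting cells died.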 Unmarked numbers belong to inactive results. Active and inactive are the calls of the source. The calls were made as follows: active = growth percent below 10; inactive = the rest.
# Experiments:
# Experiment in all cases: NCI-60 one-dose screen, 48 h (100 = growth as untreated, 0 = no growth, -100 = all killed)
# Conditions in all cases: 10 µM unless noted
# [1] = test system: T-47D breast
# [2] = test system: BT-549 breast
# [3] = test system: MDA-MB-435 melanoma
# [4] = test system: SW-620 colon
# [5] = test system: MCF7 breast
# [6] = test system: HCT-116 colon
# [7] = test system: HCC-2998 colon
# [8] = test system: KM12 colon
Structure (SMILES),growth [1],growth [2],growth [3],growth [4],growth [5],growth [6],growth [7],growth [8]
C=C1C(=O)O[C@H]2[C@H]1CC/C(Cn1cc(-c3ccccc3C(F)(F)F)nn1)=C\CC[C@@]1(C)O[C@@H]21,-82.4% (active),-60.4% (active),4.12% (active),-62.9% (active),-70.5% (active),-99.1% (active),-45.9% (active),36.5%
Clc1ccc([I+]c2ccc(Cl)cc2Cl)c(Cl)c1,-44.9% (active),7.13% (active),82.2%,-43.4% (active),-30.9% (active),-37.7% (active),58.3%,39.3%
CCC1=C[C@@H]2CN(C1)Cc1c([nH]c3ccccc13)[C@@](C(=O)OC)(c1cc3c(cc1OC)N(C=O)[C@H]1[C@@](O)(C(=O)OC)[C@H](OC(C)=O)[C@]4(CC)[C@@H]5C[C@@H]5CN5CC[C@]31[C@@H]54)C2,97.5%,47.9%,-57.1% (active),26.3%,10.9%,7.99% (active),-13% (active),8.8% (active)
COC1=CC(c2ccc[nH]2)=N/C1=C\c1[nH]c(C)c(C(=O)CCC(=O)Oc2ccc3c(c2)CCC2C3CC[C@]3(C)[C@@H](O)CC[C@@H]23)c1C (some centres undefined),20.5%,27%,11.9%,-51.1% (active),13.6%,-84.2% (active),9.51% (active),3.48% (active)
Clc1ccc(/C=C/c2nc(N3CCOCC3)c3nc(Cl)c(Cl)cc3n2)cc1,73%,93.6%,98.1%,114%,56.8%,83.7%,94.4%,114%
COc1cc(NC(=O)c2cc3ccccc3nc2Nc2ccc(F)cc2)cc(OC)c1OC,22.1%,30.7%,27%,54.4%,24.2%,35.8%,65.9%,42.7%
CCCS(=O)(=O)c1nc(NC2CC2)cc(-c2ccc3c(ccn3C3CC(C)(C)NC(C)(C)C3)c2)n1,-74.3% (active),-35.7% (active),11.5%,-61.6% (active),-80.5% (active),-78.2% (active),1.29% (active),6.05% (active)
COc1ccc(/C(=N/O)c2cc(OC)c(OC)c(OC)c2)c(OC)c1N,27.2%,36.2%,-42.3% (active),17.4%,21%,20.6%,73.4%,23.8%
COc1ccc(C2=CC(c3ccc(Oc4ccnc5cc(Cl)ccc45)c(OC)c3)c3c(nc(OC)[nH]c3=O)N2)cc1 (centres undefined),53.8%,39.5%,71.3%,50.2%,35.7%,35.8%,84.3%,65.5%
O=S(=O)(NCCCNc1cc(-c2cn(-c3ccccc3)nc2-c2cccc(O)c2)ccn1)c1ccc(Cl)cc1,8.59% (active),11.7%,16.4%,15.6%,11%,15%,-44.9% (active),12.5%
CC/C=C\C/C=C\C[C@H](O)C/C=C1/C(=O)C=C[C@H]1C/C=C\CCC(=O)OC,16.7% [8.25 µM],14.6% [8.25 µM],-14.1% [8.25 µM] (active),6.55% [8.25 µM] (active),28.1% [8.25 µM],-41.6% [8.25 µM] (active),61.2% [8.25 µM],3.51% [8.25 µM] (active)
Cc1cc(C)c(S(=O)(=O)N2CCN(c3cc4c(cc3F)c(=O)c(C(=O)O)cn4C3CC3)CC2)c(C)c1,62.9%,77.3%,76.1%,79.8%,54%,32.2%,47.7%,60.7%
Cc1ccc(Oc2nc3ccccc3cc2-c2nnc(Cn3c(COc4ccccc4)nc4ccccc43)o2)cc1,48.9%,14.7%,50.8%,18.1%,11.6%,-2.01% (active),64.5%,16.7%
COc1ccc(OC)c(-c2ccc(-c3ccccc3N)c3[nH]c4ccccc4c23)c1,62.8%,72.5%,105%,80.7%,69.8%,61.6%,102%,72.9%
Oc1ccc(Cl)cc1-c1cc(-c2ccc(Cl)cc2)n[nH]1,30.9%,84%,84.9%,81%,3.03% (active),43.8%,22%,29.6%
O=C(NNC(=S)Nc1ccccc1)c1ccccn1,53.2%,55.1%,48.4%,42.1%,27.2%,26.7%,40.6%,32.1%
COc1ccc(/C=C/c2nc(N3CCOCC3)c3nc(Cl)c(Cl)cc3n2)cc1OC,88.2%,99.9%,99.8%,109%,111%,89.3%,103%,93.9%
CCCCCCOc1ccc(C2(Cl)c3ccccc3N(C)c3ccccc32)cc1,44.2%,86.5%,-23.5% (active),7.18% (active),0.626% (active),16.1%,59.8%,62.9%
Cc1ccc(Cn2c(-c3cccs3)nc3ccccc32)cc1,72.5%,128%,111%,81.2%,87.7%,76.5%,94.9%,96%
O=S(=O)(c1ccccc1)n1ccc(-c2ccc3c(c2)CCO3)n1,68.8%,96%,104%,93.6%,83.2%,89.1%,90.8%,91.9%
CN(C)c1nc(N)c(N=O)c(N)n1,104%,115%,110%,108%,102%,105%,113%,108%
Nc1nc(-c2ccccc2)cs1,96.7%,116%,107%,108%,94.4%,94.8%,104%,106%
CN(C)CCCNC(=O)C(c1ccccc1)c1ccccc1,87.9%,106%,108%,100%,96.3%,94.3%,99.1%,111%
COc1ccc(/C=C2\CCCC3=C2NC(C)=NC3c2ccc(OC)c(OC)c2)cc1OC (centres undefined),11.2%,-16.1% (active),1.49% (active),-28.8% (active),26.3%,-95.7% (active),-47.8% (active),6.19% (active)
O=[N+]([O-])c1cccc(-c2cc(-c3cc(Br)ccc3O)[nH]n2)c1,21.1%,24.1%,13.5%,28.1%,6.17% (active),13.5%,43.7%,12.5%
COc1cc2c(cc1OCCCCn1c(-c3cc(=O)c4ccccc4o3)nc3ccccc31)N=C[C@@H]1CCCN1C2=O,79.4%,101%,94.9%,86.6%,72.6%,101%,128%,105%
CCOC(=O)C1=C(C)NC(=O)NC1c1ccc(OCC(=O)N/N=C/c2ccc(Cl)cc2)cc1 (centres undefined),87.1%,87.5%,90.6%,94.2%,90.1%,94.2%,97.5%,96.3%
COc1ccc(-c2nc3sccn3c2-c2ccnc(NCCNS(=O)(=O)c3ccc(C(F)(F)F)cc3)n2)cc1,-11.8% (active),2.22% (active),2.65% (active),33.7%,8.53% (active),10%,23.7%,4.4% (active)
